Test results: PubChem BioAssay AID1626 (SRMLSC, 2009)
Where “and” joins values, the source holds several entries; their conditions need not be identical. Equal values may be shown once. Screen size: about 220,000 compounds; about 2,000 (0.91%) were called active. Inconclusive results (about 2%) are left out. Only a sample is shown. Potency and affinity values are given separately. Unmarked numbers belong to inactive results. Cut-off read from the data, not from the text of the source: inconclusive = inhibition above about 80% without an active follow-up result; inactive = below that; test concentration not stated here.

Experiment: M. tuberculosis H37Rv growth inhibitors, H37Rv strain (AID 1626);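 note: bacteria incubated seven days before Alamar blue readout; 0% = bacteria only wells and 100% = bacteria with antibiotic wells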
Conditions: active compounds read high, concentration not given here

SMILES | inhibition
CCN(CC)S(=O)(=O)c1ccc(/C=C/C(=O)Nc2c(C)n(C)n(-c3ccccc3)c2=O)cc1 | -0.04%
Cn1c(=O)c([N+](=O)[O-])c(NCCCn2ccnc2)c2ccccc21 | -3.33%
Cc1ccccc1-n1nnnc1SC(C)C(=O)NC1CCCc2ccccc21 (stereo not given) | 10.2%
O=C(CSc1nnc(CNc2ccc(F)cc2)o1)OC1CCCCC1 | 25.5%
Cc1ccc(NCc2nnc(SCC(N)=O)o2)c(C)c1 | -3.32%
Cc1ccc(C(=O)CSc2nnc(CNc3ccc(C)cc3C)o2)cc1 | -7.6%
Cn1c(CNc2cccc(Cl)c2)nnc1SCC(=O)OC1CCCCC1 | 62.1%
COC(=O)Nc1ccc(S(=O)(=O)N2CCCCC2C(=O)NCc2ccco2)cc1 (stereo not given) | -7.03%
O=C(COC(=O)CNS(=O)(=O)/C=C/c1ccccc1)NC1CCS(=O)(=O)C1 (stereo not given) | -7.59%
O=C(COc1ccc(Br)cc1Br)NC(=O)NC1CCCC1 | 3.86%
Cc1ccc(CNc2ccc(N3CCOCC3)c(C(=O)O)c2)s1 | -3.09%
COc1cccc(OCC(O)CN2CCC(CN3C(=O)c4cccc5cccc(c45)C3=O)CC2)c1 (stereo not given) | -4.13%
O=C1c2cccc3cccc(c23)C(=O)N1CC1CCN(CC(O)COCc2ccc3c(c2)OCO3)CC1 (stereo not given) | 76.5%
CCCCN(CCCC)C(=O)c1cc(Cl)ccc1[N+](=O)[O-] | 11%
CCN(CC)C(=O)c1cc([N+](=O)[O-])cc2c1-c1ccc([N+](=O)[O-])cc1C2=C(C#N)C#N | 23%
C=CCNC(=O)C1CC(=O)N(c2ccc(OCC(=O)Nc3ccc(Cl)c(C(F)(F)F)c3)cc2)C1 (stereo not given) | -8.95%
Cc1cc(C)c(-c2cc(NC(=O)COC(=O)c3ccc(CO)cc3)n(-c3ccccc3)n2)cc1C | 4.29%
COc1ccc(CNC(=O)COC(=O)CCc2c[nH]c3ccccc23)cc1 | 4.73%
COc1ccc(N2CCN(C(=O)CCc3c[nH]c4ccccc34)CC2)cc1 | -4.15%
CC(=O)N1CCN(C(=O)CCc2c[nH]c3ccccc23)CC1 | 3.68%
COC(=O)C1CCN(C(=O)COC(=O)Cc2c[nH]c3ccccc23)CC1 | 2.16%
COc1ccc(C)cc1NC(=O)CSc1nnc(-c2ccco2)n1Cc1ccco1 | -0.88%
CC(=O)Nc1sc(N/N=C\c2cccc(Cl)c2)nc1-c1cccs1 | 54.5%
CCS(=O)(=O)N1CCCC(C(=O)NCCN(C)Cc2ccccc2)C1 (stereo not given) | -6.72%

SMILES | inhibition
Cc1ccc(C(=O)CSc2ncnc3ccccc23)o1 | 10.6%
COc1ccc(CCN(Cc2cccs2)S(=O)(=O)c2ccc(C(=O)O)cc2)cc1OC | -3.72%
CSc1nnc(-c2cnccn2)n1Cc1ccccc1 | -1.1%
CCOc1ccc(OCCCC(=O)NC2=NCCS2)cc1 | -1.83%
CC(C)(C)c1ccc(OCCC(=O)NC2=NCCS2)cc1 | -11.7%
COc1cccc(CNC23CC4CC(CC(C4)C2)C3)c1OCc1ccccc1 | 13.5%
c1ccc(COc2ccccc2CNC23CC4CC(CC(C4)C2)C3)cc1 | 17%
CS(=O)(=O)N1CCN(C2Cc3ccccc3C2)CC1 | -13.7%
O=[N+]([O-])c1ccc(O)c(C=Nc2ccc3c(c2)OCCO3)c1 | 77.5%
O=[N+]([O-])c1ccc(O)c(C=Nc2ccc3c(c2)OCO3)c1 | 8.62%
CCN1CCN(c2nc(N)c([N+](=O)[O-])c(Nc3ccc(C)c(C)c3)n2)CC1 | 51.5%
Cc1cccc(Nc2nc(N3CCN(C)CC3)nc(N)c2[N+](=O)[O-])c1 | 16.3%
N#Cc1ccccc1Cn1c(=O)n(Cc2ccc(C(=O)NCc3ccco3)cc2)c(=O)c2sccc21 | -3.31%
C/C(CC1(O)C(=O)N(C)c2ccccc21)=N\O (stereo not given) | -3.6%
CN1C(=O)C(O)(CC(=O)c2ccncc2)c2ccccc21 (stereo not given) | 3.47%
COc1cc(OC)c(N(C)C(=O)CCNC(=O)Cn2cnc3ccccc3c2=O)cc1Cl | -0.76%
NC(=NC(=O)c1ccc(Cl)cc1)N1N=CCC1c1ccccc1 (stereo not given) | 11.8%
COc1ccc(C2c3ccc(O)cc3Oc3ncn(CCN4CCOCC4)c(=N)c32)cc1 (stereo not given) | -0.84%
O=C(CCl)Nc1cn(-c2ccccc2)nc1-c1ccc(F)cc1 | 61.8%
CC(=O)Nc1cn(-c2ccccc2)nc1-c1ccccc1 | -0.45%
Cc1ccc(-c2nn(-c3ccccc3)cc2NC(=O)c2ccccc2)cc1 | -0.55%
O=C(Nc1cn(-c2ccccc2)nc1-c1ccc(Cl)cc1)c1ccccc1 | 9.57%
CNC(=S)N1CCc2ccccc2C1 | 3.08%
COc1ccc(NC(=O)C(NC(=O)CNC(C)=O)c2ccc(C)cc2)cc1 (stereo not given) | -6.91%

SMILES | inhibition
O=C(CCN1C(=O)c2ccccc2C1=O)NC(=S)Nc1ccccc1Cl | 9.27%
Oc1[nH]c2ccccc2c1C=Nc1ccc2c(c1)OCCO2 | 6.37%
O=C(NCCCn1ccnc1)c1cc2nc(-c3ccc(Br)cc3)cc(C(F)(F)F)n2n1 | 6.06%
O=C(NCCCn1ccnc1)c1nn2c(C(F)(F)F)cc(-c3ccccc3)nc2c1Cl | -4.76%
O=C(O)COCC(=O)Nc1ccccc1-c1ccccc1 | -0.81%
COc1ccc(CN(C)Cc2nc3scc(-c4ccccc4)c3c(=O)[nH]2)cc1OC | 3.92%
CCOC(=O)N1CCN(c2ccc(Cl)c(Cl)c2)CC1 | 6.01%
COC(=O)N1CCN(c2ccc(Cl)c(Cl)c2)CC1 | -4.81%
O=S1(=O)CCN(CCc2c[nH]c3ccccc23)CC1 | 3.01%
N#Cc1ccc(C(=O)Nc2nnc(-c3ccccn3)o2)cc1 | 1.74%
O=C(CCc1ccccc1)Nc1nnc(-c2ccccn2)o1 | -4.88%
CC(=O)Nc1nnc(-c2ccccn2)o1 | -3.3%
COC(=O)c1ccc(C(=O)Nc2nnc(-c3cccnc3)o2)cc1 | -5.5%
O=C(Nc1nnc(-c2ccncc2)o1)c1cccc(N2C(=O)CCC2=O)c1 | -4.89%
CCC(=O)Nc1nnc(-c2ccccn2)o1 | 5.88%
Cc1nnsc1C(=O)N(Cc1ccccc1)C(C)C | -4.27%
Cc1ccc(CNC(=O)C2CC(c3cccc(F)c3)=NO2)cc1 (stereo not given) | 9.15%
OC(C#CCN1CCOCC1)(c1ccccc1)C1CCCC1 (stereo not given) | 2.94%
CC1CCCCC1NC(=O)CSc1nnc(COc2ccccc2Cl)o1 (stereo not given) | -2.14%
Cc1ccc(C(=O)CSc2nnc(COc3cc(C)cc(C)c3)o2)cc1 | -3.69%
Cc1cc(C)nc(SCc2nnc(SCC(=O)OC3CCCCC3)o2)n1 | 48.1%
O=C(CSc1nnc(COc2ccccc2Cl)o1)NC(=O)NC1CCCC1 | 5.08%
Cc1ccc(C(=O)CSc2nnc(COc3cccc(C)c3)o2)cc1 | -2.67%
CCOC(=O)CSc1nnc(COc2cccc(C)c2)o1 | -4.7%

SMILES | inhibition
CCn1cc(C(=O)OCC(=O)Nc2c(C)cccc2C)c(=O)c2ccc(C)nc21 | 0.89%
Cc1ccccc1CSCCNC(=O)CCSc1ccccc1 | -2.07%
CCOC(=O)c1ccc(NC(=O)CSc2nnc(COc3ccccc3OC)n2CC)cc1 | 6.35%
CCc1cccc(CC)c1NC(=O)c1ccccc1CCc1ccccc1 | 2.03%
COC(c1ccccc1)c1nnc(CCC(=O)N(C)CCc2ccccc2)o1 (stereo not given) | -1.5%
O=C(CCn1cnc2ccccc2c1=O)Nc1nc(-c2ccc(Br)cc2)cs1 | -1.09%
COc1ccc(/C=C2/N=C(SCC(=O)Nc3cc(C)on3)N(c3ccccc3)C2=O)cc1 | 2.4%
C=CCn1c(CNC(=O)c2ccccc2C)nnc1SCC(=O)NC1CCCC1 | -7.41%
CN1CCN(C2=Cc3ccccc3Sc3cc(F)ccc32)CC1 | 2.61%
CN1CCN(CCCN2c3ccccc3Sc3ccc(Cl)cc32)CC1 | -5.97% and 68.2% and 79.9%
CN1CCN(c2ccc(F)cc2N)CC1 | 0.4%
CN1CCN(C2=Cc3ccccc3Sc3cc(F)c(F)cc32)CC1 | 11.1%
CCc1ccc(CCC(=O)Nc2nnc(CC)s2)o1 | 7.07%
COc1ccc(CNc2nc3nc(C)c(Cl)c(C)n3n2)cc1 | -2.45%
O=S(=O)(c1ccc2c(c1)OCCCO2)N1CCNCC1 | -0.23%
O=C(c1ccc2c(c1)OCCO2)N1CCCC(CNS(=O)(=O)c2cccs2)C1 (stereo not given) | 4.35%
Cc1[nH]c2ccccc2c1SCCNC(=O)c1ccc(Br)o1 | -0.07%
CCC(=O)Nc1cccc(NC(=O)c2ccc(C)c([N+](=O)[O-])c2)c1 | 15.4%
CN(C)CCNC(=O)c1cc2ccccc2oc1=O | 2.99%
CC(=O)OCCNC(=O)c1cc2ccccc2oc1=O | -6.56%
CCC1(CC)C(=O)N(C)C(=O)NC1=Nc1ccc(OC)cc1 | -7.12%
NS(=O)(=O)c1ccc(N=C2C(=O)Nc3ccccc32)cc1 | -2.66%
O=S(=O)(Nc1nccs1)c1ccc(F)cc1 | -3.51%
